# CHO-K1 Ca ag – counter-screen for M1 agonists: effect in parental CHO-K1 cells; Fluo-8 calcium fluorescence; scaled to maximal ATP response, vehicle zero; activation, % at 3 µM; hit rate 0.48% among 360,000; in the data active = activation above about 15%;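 also: untransfected CHO-K1 host cells lacking M1 receptor as counterscreen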
# CHO-K1 Ca PAM – counter-screen for M1 PAMs: effect in parental CHO-K1 cells | ATP EC20, Fluo-8 calcium fluorescence; 0% at ATP EC20, 100% at ATP max | activation, % at 3 µM | AID 602247 | hit rate 0.02% among 360,000;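 active = activation above the run cutoff, the mean activation of all test compounds plus 3 SD, cut at about 40% in these data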;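 also: peak over basal fluorescence ratio in a 140 s read after ATP addition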
# M1 antag – blocks human M1 muscarinic receptor; P11229; CHO-K1 hM1, Fluo-8 calcium fluorescence, ACh EC80 antagonist; inhibition, % at 3 µM; hit rate 1.3% among 360,000; AID 588852;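 active = percent inhibition above its own plate's cutoff, namely the mean of that plate's compound wells plus 3 SD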;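 also: peak over basal fluorescence ratio during 140 s after agonist addition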
# Target sequence (P11229 whole entry, looked up): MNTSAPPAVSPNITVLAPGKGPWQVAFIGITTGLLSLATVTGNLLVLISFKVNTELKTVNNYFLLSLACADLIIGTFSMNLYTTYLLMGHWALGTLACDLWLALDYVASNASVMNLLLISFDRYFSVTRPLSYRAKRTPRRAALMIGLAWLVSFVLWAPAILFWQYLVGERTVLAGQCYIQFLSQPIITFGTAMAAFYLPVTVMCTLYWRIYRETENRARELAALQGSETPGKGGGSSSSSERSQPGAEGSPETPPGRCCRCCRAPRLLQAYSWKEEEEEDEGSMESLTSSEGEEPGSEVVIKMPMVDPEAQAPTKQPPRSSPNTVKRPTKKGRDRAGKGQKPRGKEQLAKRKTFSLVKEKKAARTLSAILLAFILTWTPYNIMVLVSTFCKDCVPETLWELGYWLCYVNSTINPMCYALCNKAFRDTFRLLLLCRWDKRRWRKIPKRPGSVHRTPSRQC
# CHRM1 agonist – agonists of human M1 muscarinic receptor; P11229; CHO-K1 hM1, Fluo-8 calcium fluorescence, agonist mode; 0% DMSO, 100% acetylcholine EC100; activation, % at 3 µM; hit rate 0.33% among 360,000; AID 588814;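 active = activation above the run's mean compound activation plus 3 SD, cut at about 16% in these data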;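 also: peak over basal fluorescence ratio within a 140 s kinetic read after compound addition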
# CHRM1 PAM – potentiates human M1 receptor response to acetylcholine; activation, % at 3 µM; hit rate 0.088% among 360,000; CHO-K1 hM1, Fluo-8 calcium fluorescence, ACh EC20; 0% = ACh EC20, 100% = maximal ACh; P11229; in the data active = activation above about 19%, passing the limit was not always enough
# CHO-K1 Ca antag – counter-screen for M1 antagonists: effect in parental CHO-K1 cells | ATP-induced calcium, Fluo-8 fluorescence | hit rate 0.6% among 360,000 | inhibition, % at 3 µM;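 active = inhibition above a per-plate cutoff, the plate's mean sample inhibition plus 3 SD, cut at about 24% in these data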
# Numbers stand for hits; n = inactive; x = no result shown. Only some compounds are listed: those with a hit (about 2.3% of all), similar ones and a draw of the others.
SMILES,CHO-K1 Ca ag,CHO-K1 Ca PAM,M1 antag,CHRM1 agonist,CHRM1 PAM,CHO-K1 Ca antag
COc1ccccc1CNC(=O)CNC(=O)[C@@H]1Cc2ccccc2CN1,n,n,n,n,n,n
N#Cc1cc([N+](=O)[O-])ccc1NC(=O)COC(=O)CN1C(=O)C2CCCCC2C1=O (stereo unspecified),n,n,n,n,n,n
O=C(CN(C1CCCCC1)S(=O)(=O)c1ccccc1)N1CCCC1,n,n,n,n,n,n
O=C1NC(=O)C(c2ccccc2)(c2ccccn2)N1 (stereo unspecified),n,n,n,n,n,n
COC(=O)Nc1ccc(S(=O)(=O)N2CCCC(C(=O)N3CCOCC3)C2)cc1 (stereo unspecified),n,n,n,n,n,n
O=C(CN1CCN(c2ccc([N+](=O)[O-])cc2)CC1)c1ccccc1,n,n,40,n,n,n
CCOc1cc(/C=C2\SC(=S)N(C(C(=O)O)c3ccccc3)C2=O)ccc1O (stereo unspecified),29,n,n,19,n,n
Cc1ccc(-c2nnc(NC(=O)c3ccco3)s2)cc1,n,n,n,n,n,n
OCC#CCSc1nnc(-c2ccncc2)o1,n,n,n,n,n,37
O=C(Nc1cccc(F)c1)C1C2C=CC3(CN(CCCN4CCOCC4)C(=O)C13)O2 (stereo unspecified),n,n,n,n,n,n
COc1ccc(CC(=O)Nc2ccc(NC(=O)c3ccccc3F)cc2)cc1,n,n,n,27,n,n
O=S(=O)(c1cccc(Br)c1)N1CCN(c2ncnc3scc(-c4ccccc4)c23)CC1,n,n,n,n,n,n
CCc1cccc(C)c1NC(=S)N(CCN(C)C)C(C)c1ccco1 (stereo unspecified),n,n,n,n,n,n
COc1ccc(C(=O)/C=C2\Sc3ccccc3N2C)cc1,n,n,n,n,n,n
COc1ccccc1N1CCN(Cc2cc(=O)c(OCC#N)co2)CC1,n,n,n,n,n,n
CC(=O)c1ccccc1OCCOCCOc1ccccc1C(C)=O,n,n,n,n,n,n
COc1cccc(C(CC(=O)Nc2cccc3ccccc23)NC(=O)c2ccccc2)c1 (stereo unspecified),n,n,n,n,n,n
COc1ccc(NC(=O)COc2cccc3c2OC(C)(C)C3)cc1OC,n,n,31,n,n,n
CCCn1c(Cc2ccccc2)n[nH]c1=S,n,n,n,n,n,n
Cc1c(C(=O)N2CCN(c3ccccc3)CC2)oc2c(Cl)cccc12,n,n,n,n,n,n
COC(=O)c1[nH]c2ccc(Cl)cc2c1NC(=O)CCN1CCN(C2CCCCC2)CC1,n,n,62,n,n,n
O=[N+]([O-])c1ccc(S(=O)(=O)NCCc2cn3ccccc3n2)cc1,n,n,n,n,28.1,n
CCOC(=O)c1c(N)sn(-c2ccccc2C)c1=S,n,n,34,n,n,n
CCC1CCC2(CC1)NC(=O)N(CC(=O)N1CCc3ccccc31)C2=O (stereo unspecified),n,n,n,n,n,n
COc1cnn(-c2ccc(C)cc2)c(=O)c1Br,n,n,n,n,n,n
SMILES,CHO-K1 Ca ag,CHO-K1 Ca PAM,M1 antag,CHRM1 agonist,CHRM1 PAM,CHO-K1 Ca antag
O=C(Nc1ccc(Cl)c(Cl)c1)Oc1ccc(NC(=O)c2ccco2)cc1,n,n,n,n,n,34
CC(=O)Nc1cccc(OCC(=O)Nc2ccccc2)c1,n,n,n,n,n,n
N#Cc1ccccc1Sc1ccccc1C(=O)NCC(c1ccco1)N1CCCC1 (stereo unspecified),n,n,37,n,n,n
OCCNc1nc2nonc2nc1NCCO,n,n,n,n,n,n
CCOC(=O)c1[nH]c2ccc(OC)cc2c1NC(=O)CN1CCC2(CC1)OCCO2,n,n,n,n,n,n
CC(C)[C@H]1C(=O)Nc2ccccc2N1C(=O)N[C@@H](Cc1ccccc1)C(=O)N[C@@H](C(=O)O)c1ccccc1,n,n,n,n,n,n
COc1ccc(C(CNC(=O)c2ccc(Cl)c(S(=O)(=O)N3CCCC3)c2)N2CCCC2)cc1 (stereo unspecified),n,n,n,n,n,n
CCOc1ccc(Br)cc1/C(C)=N\NC1=NCCN1,n,n,63,n,n,n
CCCN(CCC)C(=O)c1ccc2c(c1)N(CC)C(=O)c1ccccc1S2(=O)=O,n,n,42,n,n,n
Cc1c(C(=O)NCc2ccc([N+](=O)[O-])cc2)sc(=O)n1Cc1ccc(-c2ccccc2)cc1,n,n,n,n,n,n
O=[N+]([O-])c1ccc(NN=C2CC3CCC2C3)c([N+](=O)[O-])c1 (stereo unspecified),n,n,39,n,n,n
COC(=O)c1cccc(NS(=O)(=O)c2ccc(OC)c(C(=O)N3CCOCC3)c2)c1C,n,n,n,n,n,n
Cc1cccc(CSC(Nc2ccc(F)cc2)=C(C#N)C#N)c1,n,n,n,n,n,28
COC(=O)c1cccc(NC(=O)NC(=O)c2ccc(Cl)cc2)c1,n,n,n,n,n,n
O=C(C1CCN(c2nnc(-n3cccc3)s2)CC1)N1CCN(c2cccc(C(F)(F)F)c2)CC1,n,n,40,n,n,n
C=CCn1c(SCCOc2ccc(OC)cc2)nnc1C(CO)NC(=O)c1ccc(OC)cc1 (stereo unspecified),n,n,n,n,n,25
COc1ccccc1NS(=O)(=O)c1cc(NC(=O)c2ccc(Cl)nc2)ccc1Cl,16.1,n,27.9,n,n,n
CCOc1ccccc1NC(=O)CN1CCCCCC1,n,n,26,n,n,n
CC(C)(O)C#Cc1ccc(CN2CCN(C3CCCC3)C(CCO)C2)cc1 (stereo unspecified),n,n,53,n,n,n
Cc1cc(C)c(C(=O)Nc2ccc(Br)c(C(F)(F)F)c2)c(C)c1,n,n,65,n,n,n
Cn1c(=O)n(Cc2ccc(F)cc2)c(=O)c2c1nc1n2CCN1Cc1ccco1,n,n,n,n,n,n
CN1CCN(c2ccc(NC(=O)c3ccc(Oc4ccccc4)cc3)cc2)CC1,n,n,46.0,n,n,n
Cc1ccc(S(=O)(=O)Nc2ccc(O)c3ccccc23)c(C)c1,n,n,n,n,n,27
C=CCN1C(=NC(=O)CCCC(=O)O)SC2CS(=O)(=O)CC21 (stereo unspecified),n,n,n,n,n,28.2
COc1cccc(C(=O)N2CCN(c3ccc(N4CCOCC4)nn3)CC2)c1,n,n,n,n,n,n
CCN=C1SC(CC(=O)Nc2ccc(C(F)(F)F)cc2)C(=O)N1CC (stereo unspecified),n,n,33.2,n,n,n
O=C(COC(=O)c1cc(=O)c2ccccc2o1)Nc1ccccc1F,n,n,n,n,n,n
COc1ccc(C(C(=O)NCC2CCCO2)N(C(=O)CNC(=O)c2cccs2)c2ccccc2)cc1OC (stereo unspecified),n,n,n,n,n,24
CCN(Cc1ccccc1)c1ccc(/C=N/N2CCOCC2)cc1,n,n,n,n,n,27

# Screening data (PubChem)
